# “And” between values parts separate entries of the source, which are not always exact repeats. Equal entries are not always repeated. The source made the active and inactive calls.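 How the source made its calls, unless noted: active means normalized viability below 100% at a tested concentration; inactive means the rest.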
# What was measured:
# [1] = hESC survival regulators, cell-based (AID 493140; call rule not given here;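 further: cells exposed to compounds for four days before counting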); settings: human embryonic stem cell survival screen; stronger effect = higher value
# [2] = liver-stage malaria parasite growth inhibition, primary screen, cell-based, HepG2, luciferase luminescence, HepG2 viability (AID 624349; in the data active means parasite load remaining mostly below about 12%, no sharp cut-off; inactive means mostly above about 10%;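 further: 100% = mean of DMSO negative control wells on the same plate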); settings: P. berghei liver stage in HepG2, luciferase luminescence, concentration not given here; parasite load remaining: stronger effect = lower value; viability: measured here: HepG2 viability without parasites
# [3] = stimulators of nuclear beta-catenin in C2C12, primary screen, imaging, WNT3A-conditioned medium, mouse C2C12, NPC library (AID 1117326; in the data active means nuclear beta-catenin stimulation mostly above about 4.2%, no sharp cut-off; inactive means mostly below about 10%); settings: stronger effect = higher value
# [4] = stimulators of insulin release from INS-1E, primary screen, cell-based, 5 mM glucose, NPC library (AID 1117329;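 active means compound raises insulin release from rat beta cells at 5 mM glucose, no numeric limit stated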); settings: rat INS-1E insulin secretion, at 10 µM, stronger effect = higher value
# [5] = growth inhibition of GSK3B-pretreated HCT116 cells – cell-based, CellTiter-Glo, 0.2 to 20 µM (AID 1117336;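 active means compounds lowering colon cancer cell viability after pretreatment blocking the GSK3B kinase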); settings: HCT116 viability after GSK3B inhibitor, at 20 µM, stronger effect = higher value
# [6] = inhibition of endothelial tube formation, primary screen, imaging, VEGF stimulated, CD31 staining, tube area, NPC library (AID 1117340;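 active means compound that reduces growth-factor-driven endothelial tube area in a mixed cell culture, no cutoff stated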); settings: VEGF-stimulated ADSC/ECFC co-culture, at 10 µM, stronger effect = higher value
# [7] = glucagon-like peptide 1 release enhancers, primary assay, NCI-H716 cell line, NPC library (AID 1117341;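 active means compound raises GLP1 secretion from the human gut endocrine cells, with no numeric limit stated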); settings: NCI-H716 cells, at 10 µM, stronger effect = higher value
# [8] = HCT116 colon cancer cell growth inhibition, primary screen, CellTiter-Glo luminescence, NPC library (AID 1117342;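 active means compounds that lower survival of HCT116 colon cancer cells in the luminescence readout, no numeric limit stated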); settings: at 20 µM (top of the series)
# [9] = CellTiter-Glo luminescent readout of SW480 viability loss, NPC library primary (AID 1117343;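 active means compounds that lower viability of the colon cancer cells in the luminescence readout, with no numeric limit stated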); settings: CellTiter-Glo luminescence; at 20 µM (top of the series) unless noted
# [10] = decreased DLD-1 cellular survival, CellTiter-Glo luminescent readout, NPC compound collection, primary HTS (AID 1117346;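 active means compounds that lower survival of DLD-1 colon cancer cells in the luminescence readout, no cutoff given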); settings: DLD-1 viability, CellTiter-Glo luminescence; at 20 µM (top of the series)
# [11] = differential killing of epithelial or mesenchymal cells, primary screen, imaging, PC-3E GFP, TEM4-18 mCherry, co-culture (AID 1345086;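 active means compounds killing one labelled cell type while sparing the other, by normalised counts and ratio limits, not self-fluorescent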;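 on all read-outs here: cells exposed to compound for 72 h before imaging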;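 on red/green cell ratio (normalised): normalised mesenchymal count divided by normalised epithelial count so high means epithelial killing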); settings: imaging cell counts, at 1 µM; for red/green cell ratio (normalised): actives lie on both sides, counts scaled to control wells, 1 = unselective
# [12] = sensitizers of A549 cells to miR-34 induction, primary screen, imaging, A549 dox-inducible miR-34, nuclei and caspase counts (AID 1347080;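 active means compounds whose cell count with miR-34 switched on is under 0.7 times the count with it off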); settings: A549 miR-34 inducible, Hoechst nuclei count, 48 h
# [13] = survival rescue of mitochondrial mutant cells in low glucose, primary screen, MELAS cybrids, Rieske KO mouse fibroblasts, CellTiter-Glo (AID 1508586;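 active means mean z-score across replicates of 1.96 or higher in either the MELAS or the Rieske mutant cell line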;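 further: z relative to plate mean and SD of compound and empty wells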)
# [14] = biological target: NAD(+) hydrolase SARM1 (Homo sapiens) (UniProt Q6SZW1); experiment: SARM1 TIR NADase inhibitors, cell lysate, NAD-Glo luminescence (AID 1508614;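 active means compound whose remaining NAD level is above about 45 nM, limit read from the data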); settings: SAM-TIR HEK293T lysate NADase, at 1 µM, stronger effect = higher value
# [15] = ovarian cancer cell viability with rucaparib, profiling panel, oncology-focused library, rucaparib conditional (AID 1508598); settings: patient-derived ovarian cancer cells, CellTiter-Glo viability, 144 h, stronger effect = lower value
# [16] = LFS_MB_P medulloblastoma growth inhibition, cell-based, chromothripsis tumors, cisplatin or BGB combos (AID 1671449; in the data active means inhibition above about 80%;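 further: cells exposed for 96 hours; 0% = vehicle DMSO and 100% = killing by high DMSO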); settings: LFS_MB_P medulloblastoma cells
# [17] = HDN33 neuroblastoma growth inhibition, cell-based, chromothripsis tumors, cisplatin or BGB combos (AID 1671450; in the data active means inhibition above about 80%;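 further: cells exposed to compound for four days; 0% = vehicle DMSO and 100% = cell killing by high DMSO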); settings: HDN33 neuroblastoma cells, stronger effect = higher value
# [18] = ICB984 medulloblastoma cell growth inhibition, synergistic combos for chromothripsis tumors, cisplatin or BGB combos (AID 1671451; call rule not given here;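 further: cells exposed for 96 hours before readout; 0% = vehicle DMSO and 100% = killing by high DMSO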); settings: ICB984 medulloblastoma cells, drug combinations, stronger effect = higher value
# [19] = HTB85 osteosarcoma cell growth inhibition, synergistic combos for chromothripsis tumors, BGB or cisplatin IC20 combos (AID 1671453; in the data active means inhibition above about 80%;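 further: cells exposed for 96 hours before readout; 0% = vehicle DMSO and 100% = high DMSO killing control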); settings: HTB85 osteosarcoma cells, drug combinations, stronger effect = higher value
# [20] = MDA-MB-436 breast carcinoma cell growth inhibition, synergistic combos for chromothripsis tumors, BGB or cisplatin combos (AID 1671458; call rule not given here;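 further: cells exposed for 96 hours; 0% = vehicle DMSO and 100% = killing by high DMSO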); settings: MDA-MB-436 breast carcinoma growth inhibition, drug combinations, stronger effect = higher value
# [21] = measured here: epithelial PC-3E GFP cell survival
# [22] = measured here: mesenchymal TEM4-18 mCherry cell survival
# [23] = stronger effect = lower value, cell number ratio, induced over uninduced
# [24] = measured here: relative caspase fold change +Dox/-Dox
# [25] = measured here: total cells with miR-34 induction, stronger effect = lower value
# [26] = measured here: total cells without miR-34 induction
# [27] = MELAS cybrid survival, CellTiter-Glo 48 h, stronger effect = higher value
# [28] = Rieske KO mouse fibroblast survival, CellTiter-Glo 72 h
# NAD(+) hydrolase SARM1 (Homo sapiens), sequence (Q6SZW1 whole entry, looked up): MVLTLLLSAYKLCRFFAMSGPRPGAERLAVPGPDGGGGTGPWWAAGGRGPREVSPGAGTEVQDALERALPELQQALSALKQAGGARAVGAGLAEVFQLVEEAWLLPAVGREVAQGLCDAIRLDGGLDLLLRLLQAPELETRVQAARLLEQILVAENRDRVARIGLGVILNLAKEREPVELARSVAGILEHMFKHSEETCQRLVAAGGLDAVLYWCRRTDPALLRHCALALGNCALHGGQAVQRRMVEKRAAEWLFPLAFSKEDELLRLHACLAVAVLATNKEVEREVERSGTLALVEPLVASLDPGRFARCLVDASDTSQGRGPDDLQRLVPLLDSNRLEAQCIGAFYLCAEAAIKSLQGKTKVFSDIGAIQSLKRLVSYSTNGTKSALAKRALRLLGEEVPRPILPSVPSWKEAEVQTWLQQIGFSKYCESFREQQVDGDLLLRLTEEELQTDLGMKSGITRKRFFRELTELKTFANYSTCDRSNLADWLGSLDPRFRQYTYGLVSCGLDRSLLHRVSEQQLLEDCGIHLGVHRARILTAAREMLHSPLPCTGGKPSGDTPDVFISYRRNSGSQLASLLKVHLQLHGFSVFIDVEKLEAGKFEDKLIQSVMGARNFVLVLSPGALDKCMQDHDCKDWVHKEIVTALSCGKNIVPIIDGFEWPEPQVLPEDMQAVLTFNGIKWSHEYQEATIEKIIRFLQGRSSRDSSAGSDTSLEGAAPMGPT
structure (smiles),measurement,setting,value
Cc1cc(=O)oc2cc(O)ccc12,survival,[1],5.33 (inactive)
same,parasite load remaining,[2],118% (inactive)
same,viability,[2],98.7%
same,nuclear beta-catenin stimulation,[3]; at 10 µM,-0.6% (inactive)
same,nuclear beta-catenin stimulation,"[3]; stimulation, at 2 µM",-0.4%
same,insulin secretion stimulation,[4],-1.7% (inactive)
same,viability decrease,[5],-10.2% (inactive)
same,tube area decrease,[6],-7.2% (inactive)
same,GLP1 secretion stimulation,[7],3.1% (inactive)
same,inhibition of viability,[8],13.6% (inactive)
same,viability decrease (inhibition),[9],12.3% (inactive)
same,viability decrease (inhibition),[10],-2.45% (inactive)
same,red/green cell ratio (normalised),[11],0.94 (inactive)
same,normalised cell number,[11]; [21],1.05
same,normalised cell number,[11]; [22],0.99
same,fold change,[12]; [23],0.873 (inactive) and 0.847 (inactive) and 0.939 (inactive)
same,fold change,[12]; [24],1.07 and 1.58 and 0.709
same,cell count,[12]; [25],8530 and 9030 and 8940
same,cell count,[12]; [26],9770 and 10700 and 9520
same,z-score,[13]; [27],-0.289 (inactive) and 0.464 (inactive)
same,z-score,[13]; [28],0.286 and 0.338
same,remaining NAD,[14],10 nM (inactive)
CC(O)CN(CCN(CC(C)O)CC(C)O)CC(C)O (stereo not given),nuclear beta-catenin stimulation,[3]; at 10 µM,2% (inactive)
same,nuclear beta-catenin stimulation,"[3]; stimulation, at 2 µM",2.5%
same,insulin secretion stimulation,[4],0.5% (inactive)
same,viability decrease,[5],-38.9% (inactive)
same,tube area decrease,[6],5.2% (inactive)
same,GLP1 secretion stimulation,[7],-4.1% (inactive)
same,inhibition of viability,[8],3.07% (inactive)
same,viability decrease (inhibition),[9],18.9% (inactive)
same,viability decrease (inhibition),[10],-3.8% (inactive)
same,red/green cell ratio (normalised),[11],1.23 (inactive)
same,normalised cell number,[11]; [21],0.98
same,normalised cell number,[11]; [22],1.2
same,fold change,[12]; [23],1.01 (inactive)
same,fold change,[12]; [24],0.821
same,cell count,[12]; [25],9510
same,cell count,[12]; [26],9380
O=C(CCCCCCC(=O)Nc1ccccc1)NO,nuclear beta-catenin stimulation,[3]; at 10 µM,7.6% (inactive)
same,nuclear beta-catenin stimulation,"[3]; stimulation, at 2 µM",7.1%
same,insulin secretion stimulation,[4],-1.2% (inactive)
same,viability decrease,[5],53.5% (active)
same,tube area decrease,[6],103% (active)
same,GLP1 secretion stimulation,[7],0.5% (inactive)
same,inhibition of viability,[8],108% (active)
same,viability decrease (inhibition),[9],110% (active)
same,viability decrease (inhibition),[10],58% (active)
same,red/green cell ratio (normalised),[11],1.29 (inactive)
same,normalised cell number,[11]; [21],0.33
same,normalised cell number,[11]; [22],0.42
same,fold change,[12]; [23],1.09 (inactive) and 1.01 (inactive) and 0.979 (inactive)
same,fold change,[12]; [24],0.756 and 1.04 and 1.07
same,cell count,[12]; [25],1690 and 5020 and 1390
same,cell count,[12]; [26],1540 and 4980 and 1420
same,z-score,[13]; [27],0.575 (inactive) and -2.2 (inactive)
same,z-score,[13]; [28],0.979 and -1.4
same,viability,"[15]; at 0.000305 µM, OCI-C5x cells, with rucaparib 10 µM, 100% = cells with rucaparib alone",108% (inactive)
same,viability,"[15]; at 0.000305 µM, OCI-C5x cells, without rucaparib",108% (inactive)
same,viability,"[15]; at 0.000305 µM, OCI-P5x cells, with rucaparib 20 µM, 100% = cells with rucaparib alone",87.7% (active)
same,viability,"[15]; at 0.000305 µM, OCI-P5x cells, without rucaparib",91.8% (active)
same,viability,"[15]; at 0.00122 µM, OCI-C5x cells, with rucaparib 10 µM, 100% = cells with rucaparib alone",112% (inactive)
same,viability,"[15]; at 0.00122 µM, OCI-C5x cells, without rucaparib",106% (inactive)
same,viability,"[15]; at 0.00122 µM, OCI-P5x cells, with rucaparib 20 µM, 100% = cells with rucaparib alone",83% (active)
same,viability,"[15]; at 0.00122 µM, OCI-P5x cells, without rucaparib",97.1% (active)
same,viability,"[15]; at 0.00488 µM, OCI-C5x cells, with rucaparib 10 µM, 100% = cells with rucaparib alone",113% (inactive)
same,viability,"[15]; at 0.00488 µM, OCI-C5x cells, without rucaparib",110% (inactive)
same,viability,"[15]; at 0.00488 µM, OCI-P5x cells, with rucaparib 20 µM, 100% = cells with rucaparib alone",109% (inactive)
same,viability,"[15]; at 0.00488 µM, OCI-P5x cells, without rucaparib",96.9% (active)
same,viability,"[15]; at 0.0195 µM, OCI-C5x cells, with rucaparib 10 µM, 100% = cells with rucaparib alone",111% (inactive)
same,viability,"[15]; at 0.0195 µM, OCI-C5x cells, without rucaparib",114% (inactive)
same,viability,"[15]; at 0.0195 µM, OCI-P5x cells, with rucaparib 20 µM, 100% = cells with rucaparib alone",112% (inactive)
same,viability,"[15]; at 0.0195 µM, OCI-P5x cells, without rucaparib",93.3% (active)
same,viability,"[15]; at 0.0781 µM, OCI-C5x cells, with rucaparib 10 µM, 100% = cells with rucaparib alone",110% (inactive)
same,viability,"[15]; at 0.0781 µM, OCI-C5x cells, without rucaparib",108% (inactive)
same,viability,"[15]; at 0.0781 µM, OCI-P5x cells, with rucaparib 20 µM, 100% = cells with rucaparib alone",96.2% (active)
same,viability,"[15]; at 0.0781 µM, OCI-P5x cells, without rucaparib",83% (active)
same,viability,"[15]; at 0.313 µM, OCI-C5x cells, with rucaparib 10 µM, 100% = cells with rucaparib alone",57.7% (active)
same,viability,"[15]; at 0.313 µM, OCI-C5x cells, without rucaparib",57.4% (active)
same,viability,"[15]; at 0.313 µM, OCI-P5x cells, with rucaparib 20 µM, 100% = cells with rucaparib alone",61.2% (active)
same,viability,"[15]; at 0.313 µM, OCI-P5x cells, without rucaparib",46.1% (active)
same,viability,"[15]; at 1.25 µM, OCI-C5x cells, with rucaparib 10 µM, 100% = cells with rucaparib alone",73.9% (active)
same,viability,"[15]; at 1.25 µM, OCI-C5x cells, without rucaparib",52.8% (active)
same,viability,"[15]; at 1.25 µM, OCI-P5x cells, with rucaparib 20 µM, 100% = cells with rucaparib alone",65.9% (active)
same,viability,"[15]; at 1.25 µM, OCI-P5x cells, without rucaparib",55.9% (active)
same,viability,"[15]; at 5 µM, OCI-C5x cells, with rucaparib 10 µM, 100% = cells with rucaparib alone",8.43% (active)
same,viability,"[15]; at 5 µM, OCI-C5x cells, without rucaparib",7.74% (active)
same,viability,"[15]; at 5 µM, OCI-P5x cells, with rucaparib 20 µM, 100% = cells with rucaparib alone",8.03% (active)
same,viability,"[15]; at 5 µM, OCI-P5x cells, without rucaparib",14.8% (active)
same,remaining NAD,[14],10 nM (inactive)
same,inhibition,"[16]; at 0.5 µM, stronger effect = higher value",76.8% (inactive)
same,inhibition,"[16]; measured here: combination with BGB IC20, at 0.005 µM",-24%
same,inhibition,"[16]; measured here: combination with BGB IC40, at 0.005 µM",-25.1%
same,inhibition,"[16]; measured here: combination with BGB IC40, at 0.05 µM",-21.7%
same,inhibition,"[16]; measured here: combination with cisplatin, at 0.5 µM, stronger effect = higher value",48.5%
same,inhibition,"[16]; measured here: combination with cisplatin, at 5 µM, stronger effect = higher value",107%
same,inhibition,"[17]; BGB combo, at 5 µM",92.3%
same,inhibition,[17]; at 0.5 µM,20.4% (inactive)
same,inhibition,"[17]; cisplatin combo, at 5 µM",98%
same,inhibition,"[17]; measured here: with BGB IC20 combination, at 0.5 µM",5.45%
same,inhibition,"[17]; measured here: with cisplatin IC20 combination, at 0.5 µM",18.5%
same,inhibition,"[17]; single agent, at 5 µM",96.3%
same,inhibition,"[18]; BGB IC20 combo, at 0.005 µM",-9.97%
same,inhibition,"[18]; BGB IC40 combo, at 0.005 µM",-34%
same,inhibition,"[18]; BGB IC40 combo, at 0.05 µM",71.5%
same,inhibition,[18]; at 0.5 µM,-21.1% (inactive)
same,inhibition,"[18]; cisplatin combo, at 0.05 µM",70.7%
same,inhibition,"[18]; cisplatin combo, at 0.5 µM",-19.8%
same,inhibition,"[18]; cisplatin combo, at 5 µM",-86.6%
same,inhibition,"[18]; measured here: 5 uM single agent, at 5 µM",-52.1%
same,inhibition,[19]; at 0.5 µM,1.09% (inactive)
same,inhibition,"[19]; measured here: with BGB IC20, at 0.5 µM",-18.4%
same,inhibition,"[19]; measured here: with BGB IC20, at 5 µM",80.9%
same,inhibition,"[19]; measured here: with cisplatin IC20, at 0.5 µM",21.1%
same,inhibition,"[19]; measured here: with cisplatin IC20, at 5 µM",89.9%
same,inhibition,"[19]; single agent, at 5 µM",87.5%
same,inhibition,[20]; at 0.5 µM,-18.9% (inactive)
same,inhibition,"[20]; measured here: BGB combination, at 0.5 µM",-38.5%
same,inhibition,"[20]; measured here: BGB combination, at 5 µM",32%
same,inhibition,"[20]; measured here: cisplatin combination, at 0.5 µM",-20.9%
same,inhibition,"[20]; measured here: cisplatin combination, at 5 µM",36.6%
